From PubChem BioAssay AID646 (Vanderbilt High Throughput Screening Facility, 2007)
Out of some 1,900 compounds screened, about 15 (0.8%) were called active. Rule as the data show it: active = luminescence above about 3900; inactive = the rest. Not all results are given here.

Target: D(1A) dopamine receptor (Homo sapiens) (UniProt P21728)
Assay: D1 receptor agonism without dopamine, confirmation, mechanism study for D1 allosteric modulator project, cell-based, HEK293 D1, CRE-luciferase, secondary assay 1 (AID 646)
Conditions: no dopamine, at 10 µM, hits give high values

Sequence of D(1A) dopamine receptor (Homo sapiens) (P21728 whole entry, looked up): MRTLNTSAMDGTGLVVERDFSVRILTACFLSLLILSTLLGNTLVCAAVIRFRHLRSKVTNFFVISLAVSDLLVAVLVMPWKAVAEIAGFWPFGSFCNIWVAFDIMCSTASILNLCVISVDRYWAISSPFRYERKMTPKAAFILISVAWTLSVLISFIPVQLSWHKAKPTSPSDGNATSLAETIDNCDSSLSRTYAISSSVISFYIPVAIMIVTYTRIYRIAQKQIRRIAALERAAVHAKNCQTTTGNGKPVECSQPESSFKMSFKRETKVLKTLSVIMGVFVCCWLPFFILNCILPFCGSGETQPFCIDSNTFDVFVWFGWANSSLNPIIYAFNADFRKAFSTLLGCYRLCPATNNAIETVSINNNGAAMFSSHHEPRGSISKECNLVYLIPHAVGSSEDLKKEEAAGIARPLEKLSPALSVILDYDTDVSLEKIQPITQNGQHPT

luminescence, inactive:
CCOc1cc(-c2noc(CCC(=O)N3CCOCC3)n2)ccc1OC 1180
COC(=O)[C@H](C(C)C)n1c(C)c(C(C)=O)c(C(C)=O)c1C 1540
N#Cc1nc(Cc2ccccc2)oc1NCCc1ccccc1 1730
Cc1cc(C)c2c(n1)nn1c(-n3ccnc3)cc(C)nc21 1660
CC1CCN(c2oc(-c3ccccc3F)nc2C#N)CC1 1620
Cc1ccc(C2CC(c3cccc(Br)c3)n3nc(N)nc3N2)cc1 (stereo not given) 1420
COc1cc(NC(=O)N2CCOCC2)cc(OC)c1 1580
COc1ccc(NC(=O)C2CCCN(S(=O)(=O)c3cccc4cccnc34)C2)cc1OC (stereo not given) 1590
CCCc1nc(-c2ccccc2O)n(-c2ccccc2)n1 1710
COc1ccc(-c2nn3c(-c4ccccc4)nnc3s2)cc1OC 1800
O=C(NCc1ccco1)c1cnn2c(C(F)(F)F)cc(-c3ccco3)nc12 1560
Cc1nn(-c2ccccc2)c2c1C(=O)NC(=O)C(C)(C)C2 1740
COc1ccc(-c2nnc(SCC(=O)NC3CCCCC3)o2)cc1OC 1800
c1coc(-c2nc3nc4ccccc4n3nc2-c2ccco2)c1 1610
CC1(C)Cc2ccccc2-c2nc(CN3CCOCC3)[nH]c(=O)c21 1890
CCCCSc1nc2c(c(=O)n1CC)SC(C)C2 (stereo not given) 1490
CCOC(=O)c1c(NC(=O)CSc2nnc(Cc3csc(N)n3)n2C)sc(C)c1C 1680
C#CCNc1nc(C(C)C)nc2c1nnn2Cc1ccccc1F 1600
C/C(=C\C(=O)c1ccccc1)Nc1cccc(O)c1 1340
O=S(=O)(c1cccs1)N1CCc2ccccc2C1 1530
COc1ccc(CCNC(=O)CCn2c(=O)oc3ccccc32)cc1OC 1540
COc1ccc(CCN(C)C(=O)C2CCCN(Cc3ccc(OC)c(OC)c3)C2)cc1OC (stereo not given) 1520
O=C(C1CCC1)N1CCc2cc(S(=O)(=O)NCc3cccnc3)ccc21 1680
CCOC(=O)c1c(NC(=O)CSc2nnc(CN3CCOCC3)n2C)sc2c1CCCC2 1870
CCSc1ncnc2c(C#N)c3n(c12)CCCCC3 1840
N#Cc1nc(N)nc(N(c2ccccc2)c2ccccc2)n1 1620
COc1ncnc2c1N=C1CC(C)(C)CC(N)=C1S2 1620
N#CCCN1CCN(S(=O)(=O)c2ccc(S(=O)(=O)NC3CCCCC3)cc2)CC1 1130
c1ccc(COc2nsnc2N2CCOCC2)cc1 1550
CCc1cc(=O)oc2cc(OCC(=O)N3CCCc4ccccc43)ccc12 1680
Cn1c(/C(C#N)=C2/CCCCCN2)nc2ccccc21 1800
COc1ccc(Nc2oc(-c3ccccc3Cl)nc2C#N)cc1 1750
CCOc1cc(C(=O)N2CCc3cc(OC)c(OC)cc3C2)ccc1OC(F)F 2710
CCOc1ccc(Nc2oc(Cc3ccccc3)nc2C#N)cc1 1910
CCOc1ccccc1C1CC(c2ccccc2)Nc2nc(N)nn21 (stereo not given) 1700
Cc1cc(C(F)(F)F)nn1-c1nc(-c2ccco2)cc(C(F)(F)F)n1 1710
c1ccc(-c2nnc3n2NC(c2ccc4c(c2)OCO4)S3)cc1 (stereo not given) 1610
CCOC(=O)c1cc2n(c1C)-c1ccccc1C2=O 1720
CCSc1nc(C)nc2c1oc1ccccc12 1590
CCCc1nc(N)nc2c1C(=O)CC(C)(C)C2 1560
CCOc1ccc(Cn2c(SCCCCC#N)nc3c2c(=O)n(C)c(=O)n3C)cc1OCC 1460
CC1CCN(c2nc3c(c(=O)[nH]c(=O)n3C)n2CCCc2ccccc2)CC1 1410
Cc1ccc(-c2nn(-c3ccccc3)cc2CN(Cc2ccccc2)C(=O)CCC(=O)O)o1 1420
CC(C)n1c(C(O)c2ccccc2)nc2ccccc21 (stereo not given) 1600
CCCn1c(=O)c2[nH]c(C3CCCC3)nc2n(CCC)c1=O 1560
Nc1ccc(S(=O)(=O)NC(=O)c2ccccc2)cc1 1560
O=c1cc(-c2ccccc2)nc(N2CCCCC2)[nH]1 1600
COC(=O)c1ccccc1NC(=O)C1CCN(S(=O)(=O)c2cc(OC)ccc2OC)CC1 1480
Cn1c(=O)c2cn(-c3cccc4ccccc34)cc2n(C)c1=O 1650
COc1ccc(-n2c(Cc3cccn3C)nnc2SCC(=O)Nc2cc(C)cc(C)c2)cc1 1500
COc1ccc(CCNC(=O)c2cc3sccc3n2C)cc1OC 1640
COc1ccc(-c2nnn(Cc3nc(N)nc(N4CCCCC4)n3)n2)cc1 1520
CN1CCN(CC(O)COCc2ccc3c(c2)OCO3)CC1 (stereo not given) 1670
COc1ncnc2sc3c(c12)CCCC3 1600
CC(C)C1C2=C(CC(C)(C)CC2=O)ON1c1ccccc1 (stereo not given) 1810
COC(=O)C(C)C1Sc2ccccc2NC1=O (stereo not given) 1730
N#Cc1c(N)sc2c1CCN(C(=O)OCc1ccccc1)C2 1760
CC(=O)OC(C)C[N+](C)(C)C (stereo not given) 1390
O=C(CSc1nnc2scc(-c3ccc(F)cc3)n12)NCc1ccco1 1730
COc1ccc(CCNc2ncnc3nc[nH]c23)cc1OC 1540
CCOc1ccc2[nH]c(=O)c(C(c3nnnn3CCOC)N3CCOCC3)cc2c1 (stereo not given) 1550
N#CCSc1nc2ccccc2c(=O)n1-c1ccccc1 1780
COC(=O)C1=C(C)NC2=C(C(=O)c3ccccc32)C1c1ccc(-c2ccc(C(=O)O)cc2)o1 (stereo not given) 1810
CCn1cc(C(=O)NCC2COc3ccccc3O2)c2cc(OC)c(OC)cc2c1=O (stereo not given) 1710
C/C(Cl)=C\Cn1c(Nc2cccc(C)c2)nc2c1c(=O)n(C)c(=O)n2C 1690
